In the supplement of paper PMC12636033:
± gives the standard deviation of the averaged measurements. The full ranking holds about 33,000 sequences; the median of “E-score (rank enrichment, -0.5 to 0.5)” is about -0.0043, and the highest 2% start at about 0.24. Only a selection was taken, and the highest values are over-represented in it overall.

What follows are sequences tested on 2Sp-muMax20 (muMax20 with two 2,6-bis(methyl)pyridine Cys staples) (assay: PBM 8-mer E-score (E-score (rank enrichment, -0.5 to 0.5)); higher = stronger preferential binding).
Description: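 Protein binding microarray (universal PBM chip covering all 10-mers in fixed probe flanks) with chemically synthesized human Max(13-93) bHLH-LZ analogs (not full-length Max) bearing noncanonical residues (hArg, Tha, Aib, Nle at 65) and aromatic Cys staples. Read-out per 8-mer (and its reverse complement): E-score (rank-based enrichment, -0.5 to 0.5) and Z-score of median probe intensity.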

Point of comparison: CGGAATTC, “PBM 8-mer E-score” value -0.121 ± 0.019. Against it:
- AGCACGTG — higher, 0.4333 ± 0.0023
- CCCACGCG — higher, 0.231 ± 0.014
- ATCACGCA — higher, 0.00557 ± 0.0074
- ATCACGCC — higher, 0.192 ± 0.043
- ACTGCCAA — higher, 0.0746 ± 0.053
- GGTAAGAC — within error, -0.0928 ± 0.022
- CCGATAAG — lower, -0.181 ± 0.034
- ATTTTGCA — higher, 0.143 ± 0.086
- TCGTCTCA — within error, -0.0634 ± 0.048
- ATGTACCA — within error, -0.0255 ± 0.13
- GAGTGCGC — higher, -0.0296 ± 0.0031
- CCCCAAGA — higher, 0.144 ± 0.023
- ACCTGGAT — within error, -0.149 ± 0.028
- GCCGCAGA — higher, -0.0428 ± 0.041
- CTAGGACC — lower, -0.182 ± 0.025
- ATCACGTG — higher, 0.397 ± 0.047
- CGCACGCG — higher, 0.178 ± 0.032
- ATCACGTA — within error, 0.00227 ± 0.14
- ATCACGTC — higher, 0.0413 ± 0.035
- AGCACGCG — higher, 0.289 ± 0.0067
- AGCACGCA — higher, 0.00395 ± 0.075
- CTTCTTAA — higher, 0.126 ± 0.15
- CGAAGTGC — higher, 0.0928 ± 0.034
- GACGCGGC — within error, -0.08 ± 0.03
- AACGCGGC — within error, -0.0876 ± 0.028
- CACGCGGC — higher, 0.299 ± 0.034
- AACGCGGA — within error, -0.162 ± 0.14
- CACGCGGA — higher, 0.357 ± 0.015
- CACGCGGG — higher, 0.187 ± 0.091
- ATTATGCC — higher, 0.128 ± 0.012
- TGCGCACA — higher, 0.124 ± 0.025
- ATGGGGCC — within error, -0.0651 ± 0.11
- CTGGGGAA — within error, -0.125 ± 0.026
- ATGGGGTG — higher, 0.175 ± 0.018
- ATGGGGCA — higher, 0.11 ± 0.12
- TGGGGAAA — higher, 0.306 ± 0.022
- GTGGGGGA — higher, 0.0699 ± 0.011
- TGGGGGAA — higher, 0.0001 ± 0.016
- ATGGGGCG — higher, 0.25 ± 0.0057
- GTGGGGAA — higher, 0.277 ± 0.027
- ATGGGGTC — higher, 0.0299 ± 0.041
- ATGGGGTA — higher, 0.239 ± 0.05
- GGGGGAAA — within error, -0.0158 ± 0.089
- CACAGCGG — within error, -0.125 ± 0.059
- GATGCCGA — within error, -0.0813 ± 0.081
- AGCGTATA — higher, 0.0565 ± 0.04
- ACATCACT — higher, 0.176 ± 0.046
- GCCAGTAA — within error, -0.116 ± 0.011
- CCTCGCGC — within error, -0.0606 ± 0.077
- CCTCAGAG — lower, -0.228 ± 0.044
- ATGGGATA — higher, 0.179 ± 0.02
- GTGGGATA — higher, 0.292 ± 0.047
- CTGGGATA — within error, -0.0899 ± 0.077
- ATGGGGAC — higher, 0.0501 ± 0.13
- ATGGGGAA — higher, 0.266 ± 0.018
- ATGGGGGA — higher, -0.0138 ± 0.082
- AGCATACG — higher, 0.02 ± 0.039
- ATCGAGAA — higher, 0.0729 ± 0.041
- ACAGGACC — lower, -0.187 ± 0.045
- CCGGTCCC — lower, -0.358 ± 0.035
- GTCATATA — higher, 0.207 ± 0.099
- ATCATATG — higher, 0.138 ± 0.065
- AACACACT — higher, 0.249 ± 0.0053
- AACATATA — higher, 0.269 ± 0.036
- ATCATATA — higher, 0.254 ± 0.041
- CACATATA — higher, 0.328 ± 0.021
- AACATATG — higher, 0.0968 ± 0.03
- AACACACA — higher, 0.118 ± 0.081
- GACATATA — higher, 0.12 ± 0.0021
- AACACACG — higher, 0.0266 ± 0.031
- CACATATG — higher, 0.112 ± 0.013
- CACATATC — higher, 0.223 ± 0.019
- ACCGGTCG — lower, -0.287 ± 0.03
- CCACGCCC — higher, 0.0986 ± 0.0018
- CTCGTTAC — higher, 0.0748 ± 0.13
- AGCGTTAA — higher, 0.0977 ± 0.058
- ATCCAGTC — higher, -0.0864 ± 0.015
- CAGGAACC — lower, -0.307 ± 0.049
- CCCATAAG — higher, 0.182 ± 0.018
- CCCAGCTC — within error, -0.0772 ± 0.05
- TACATAAA — higher, 0.229 ± 0.018
- CACATCTC — higher, -0.00875 ± 0.02
- CACATCTG — higher, -0.0474 ± 0.049
- CACATCTA — higher, 0.258 ± 0.014
- CACACATA — higher, 0.061 ± 0.0022
- AACACATA — higher, 0.257 ± 0.046
- TACATACA — higher, 0.211 ± 0.075
- AACACATG — higher, 0.224 ± 0.05
- TACATATA — higher, 0.262 ± 0.09
- TAGGTCCA — within error, -0.13 ± 0.058
- GCAACCGA — lower, -0.233 ± 0.078
- CGACCATC — within error, -0.0509 ± 0.089
- CCATTGTA — higher, 0.214 ± 0.022
- ATAAAAAA — higher, 0.202 ± 0.038
- CATAAAAG — within error, -0.0196 ± 0.1
- AATAAAGG — higher, 0.0234 ± 0.076
- CATAAATA — higher, 0.33 ± 0.059
- ATAAAGCG — higher, 0.0648 ± 0.005
- AATAAAAG — higher, 0.25 ± 0.074
- ATAAAAAG — higher, 0.315 ± 0.0042
- ATAAAGCA — higher, 0.241 ± 0.014
- AATAAATA — higher, 0.0526 ± 0.066
- TATAAATA — higher, 0.203 ± 0.1
- CTAAAGCA — higher, 0.0725 ± 0.028
- ATAAAAGG — higher, 0.0278 ± 0.023
- TACGAGAA — higher, 0.0414 ± 0.0095
- CCCGACTC — higher, -0.0283 ± 0.023
- CCGAGCCG — lower, -0.298 ± 0.03
- GACCCGCC — higher, 0.106 ± 0.0061
- TCGGAGAA — within error, -0.136 ± 0.017
- AGGTCTAG — higher, 0.0236 ± 0.096
- ACCTGGTA — within error, -0.129 ± 0.0054
- CATGGGCG — higher, -0.0275 ± 0.017
- CAGCCCCC — within error, -0.165 ± 0.099
- CACTTGAA — higher, 0.112 ± 0.02
- CAAAGGGA — within error, -0.103 ± 0.053
- ATAAAACA — higher, 0.244 ± 0.067
- AATAAAAC — higher, 0.223 ± 0.072
- ATAAAACG — higher, 0.145 ± 0.057
- AATAACAC — higher, 0.134 ± 0.04
- ATCAAACA — higher, 0.26 ± 0.0065
- CTCAAACA — higher, -0.00491 ± 0.013
- AATAAAAT — higher, 0.103 ± 0.12
- AATAACAA — higher, 0.259 ± 0.041
- AATAACAT — higher, 0.221 ± 0.13
- ATCAAGCA — within error, -0.065 ± 0.053
- GTAAAACA — higher, 0.174 ± 0.056
- AATAAAAA — higher, 0.258 ± 0.0034
- AGACACAC — higher, 0.158 ± 0.0089
- GCTTCAGA — within error, -0.0923 ± 0.073
- AATCGATT — higher, 0.0682 ± 0.041
- AAACGAGG — higher, 0.0592 ± 0.027
- CAGATGTC — higher, -0.0701 ± 0.0093
- CCCAGGTA — higher, -0.0104 ± 0.052
- AATACAAC — higher, 0.221 ± 0.053
- AATACAAG — higher, 0.245 ± 0.086
- AATACGCA — higher, 0.286 ± 0.0084
- AATACAGA — higher, 0.00182 ± 0.094
- AATACAAT — higher, 0.0568 ± 0.04
- AATACAAA — higher, 0.28 ± 0.018
- TATACAAA — higher, 0.256 ± 0.065
- AATACATA — higher, 0.139 ± 0.0041
- GATACAAA — higher, 0.084 ± 0.0085
- GATACGCA — higher, 0.0806 ± 0.032
- CATACAAA — higher, 0.0246 ± 0.065
- AATACGCT — higher, 0.217 ± 0.0037
- GCGTCCAA — higher, 0.016 ± 0.062
- TAGGATCA — within error, -0.0923 ± 0.052
- CAATAGTC — higher, -0.0201 ± 0.017
- ACGTGGTG — higher, 0.236 ± 0.017
- CCGTGGTA — within error, -0.156 ± 0.15
- GCGTGGTA — higher, 0.237 ± 0.045
- AGGTGGTG — within error, -0.104 ± 0.087
- ACGTGGTC — higher, 0.129 ± 0.092
- ACGTGGTA — higher, 0.146 ± 0.11
- GATTACGA — higher, 0.0561 ± 0.094
- AAATCCCT — higher, -0.0147 ± 0.019
- GAGGCGCA — higher, 0.0587 ± 0.03
- ACTTTCCG — higher, 0.00749 ± 0.064
- ACCTTGAC — higher, 0.00626 ± 0.011
- AAACTATA — higher, 0.115 ± 0.0056
- TAACTATA — higher, 0.255 ± 0.07
- CAACTATA — higher, 0.203 ± 0.018
- CCCTTTTC — within error, -0.0442 ± 0.061
- AATTACCC — higher, 0.237 ± 0.0059
- CATTACCC — higher, 0.0244 ± 0.022
- AATTACCA — higher, 0.171 ± 0.012
- GATGCAGC — higher, 0.0324 ± 0.041
- GTGGTCGA — higher, 0.0711 ± 0.071
- AAGATCTG — higher, 0.0472 ± 0.038
- AAGATCTT — higher, 0.322 ± 0.058
- AAGATCTA — within error, -0.063 ± 0.13
